# Out of some 360,000 compounds screened, about 2,400 (0.67%) were called active. This is one part of a sample in which actives are shown more often than they occur. A number with no mark means an inactive call. No stated cut-off is given here; in the data, active means enhancement above about 30%; inactive means the rest.
# Target: Thyrotropin-releasing hormone receptor (Homo sapiens) (UniProt P34981)
# Assay: qHTS for Small Molecule Agonists and Allosteric Enhancers of Human TRH Receptor: Primary Screen for Enhancers; further: 0% is about no effect
# Conditions: TRHR cells, fluo-8 calcium fluorescence, EC20 TRH enhancement; at 2 µM; hits give high values
# Method in brief: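 Enhancer read-out: after compound pinning and an initial kinetic agonist-mode read, an EC20 of TRH (10 nM final) was injected and fluo-8 calcium signal (Ex 480/Em 530) followed at 1 s/cycle for 100 cycles in TRHR-expressing cells.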
# Chain of Thyrotropin-releasing hormone receptor (Homo sapiens) (P34981 whole entry, looked up): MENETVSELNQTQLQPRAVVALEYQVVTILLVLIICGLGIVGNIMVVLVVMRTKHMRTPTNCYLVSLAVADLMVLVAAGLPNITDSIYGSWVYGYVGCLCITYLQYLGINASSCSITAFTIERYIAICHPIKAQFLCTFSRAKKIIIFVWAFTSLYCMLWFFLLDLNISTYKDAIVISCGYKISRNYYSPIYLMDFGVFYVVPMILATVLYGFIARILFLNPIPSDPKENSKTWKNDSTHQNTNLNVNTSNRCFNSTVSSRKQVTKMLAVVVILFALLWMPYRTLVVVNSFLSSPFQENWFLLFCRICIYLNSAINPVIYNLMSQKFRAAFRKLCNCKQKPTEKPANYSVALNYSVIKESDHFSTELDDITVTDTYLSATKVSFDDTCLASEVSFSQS
row,Structure (SMILES),enhancement
1,Cc1ccccc1-n1nc(C)c2cc(C(=O)NC3CC3)sc21,-3%
2,CC1CCN(CC(=O)c2c[nH]c3ccccc23)CC1,38% (active)
3,Cc1ccc(NNC(=O)c2cccs2)cc1Cl,-3.86%
4,N#Cc1ccccc1Cn1cnc2nc3c(cc2c1=O)CCCC3,2.65%
5,COc1ccccc1-c1cc2nc(C)c(CCC(=O)O)c(C)n2n1,5.74%
6,COc1cc(OC)c(NC(=O)Cc2ccc(-n3c(C)nc4cccnc43)cc2)cc1Cl,9.81%
7,C/C(=N\OC(=O)c1ccccc1)c1c(C)nc2cc(C)ccn12,-2.45%
8,Oc1c(Br)cccc1/C=N/Nc1c(F)c(F)c(F)c(F)c1F,35.3% (active)
9,CCCCNC(=O)C1CCCN(c2nnc(C)c3c(C)n(-c4ccc(Cl)cc4)nc23)C1 (centres undefined),-2.23%
10,CCCNC(=O)c1ccc(N2CCC3(CC2)CC(c2cccc(Br)c2)=NO3)c(NC(=O)c2ccco2)c1,35.5% (active)
11,O=c1o[nH]c(-c2ccccc2)c1N=Nc1c(F)cccc1Cl,45.6% (active)
12,NC(=O)CSc1nc2c(oc3ccccc32)c(=O)n1Cc1ccccc1,-1.53%
13,Cc1ccc(CCNC(=O)c2ccc3c(c2)nc2n3CCC(C)C2)cc1 (centres undefined),-2.39%
14,O=C(COc1ccccc1Cl)N1CCCCCCC1,-0.869%
15,COC(=O)c1ccc(NC(=O)CCc2c(C)nc3c(c(C)nn3-c3ccc(C)cc3)c2C)cc1,0.187%
16,CC(C)(C)CN1CCNC(=O)C1CC(=O)NC1Cc2ccccc2C1 (centres undefined),-4.71%
17,COc1ccc(C2(C)NC(=O)N(CC(=O)c3ccc4c(c3)OCO4)C2=O)cc1 (centres undefined),2.8%
18,CN(C(=O)CSc1nnc(Nc2ccccc2)s1)C1CCS(=O)(=O)C1 (centres undefined),51.4% (active)
19,Cc1ccc(/C=C(\C#N)C(=O)Nc2cc(C)ccc2C)cc1,-0.361%
20,O=C(CC(n1cncn1)C(Cl)(Cl)Cl)c1ccc([N+](=O)[O-])cc1 (centres undefined),0.518%

row,Structure (SMILES),enhancement
1,CCOc1ccc(C(=O)c2cn(Cc3ccc(F)cc3)c3ccc(F)cc3c2=O)cc1,-6.47%
2,O=C(C1COc2ccccc2O1)N(Cc1cccnc1)c1nc2c(F)cc(F)cc2s1 (centres undefined),-1.37%
3,CN(C)c1ccc(Nc2c3c4c(cccc4n(C)c2=O)C(=O)c2ccccc2-3)cc1,30.8% (active)
4,COc1ccc(C(=O)COC(=O)CNC(=O)c2cccs2)cc1Br,2.56%
5,Cc1ccc(-n2cnc3cc(C(=O)NCCC4=CCCCC4)ccc32)cc1Cl,-5.29%
6,CCOc1ccc(NC(=O)C2CCN(S(=O)(=O)c3cc(-c4noc(C)n4)ccc3C)CC2)cc1,0.0598%
7,CCN(CC)c1ccc(C2C(C(N)=O)=C(C)Nc3nc(SCc4ccccc4)nn32)cc1 (centres undefined),3.72%
8,COc1cccc(NC(=O)CSC2=Nc3ccccc3C3=NC(CC(=O)NC4CCCCC4)C(=O)N23)c1 (centres undefined),-3.86%
9,CCCCn1c(N)c(N(CC)C(=O)c2ccc(N(C)S(=O)(=O)c3ccc(C)cc3)cc2)c(=O)[nH]c1=O,37.2% (active)
10,CCOc1ccc(-c2cc3nc(C4CCN(C(=O)OC(C)(C)C)CC4)c(C(=O)Nc4cccc(CC)c4)cn3n2)cc1,12.9%
11,CCOC(=O)c1nn(-c2cccc(C)c2)cc1C(=O)c1ccccc1,11%
12,Cc1ccc(Cl)cc1N1CCN(C(=O)c2cnc3c(-c4ccc(F)cc4)c(C)nn3c2C)CC1,-2.73%
13,S=C(Nc1ccc(Br)cc1Cl)NC1CCN(Cc2ccccc2)CC1,1.92%
14,N#Cc1nc(Nc2cc(F)cc(Cl)c2)nc(NC2CCCC2)n1,-2.09%
15,CC(=O)c1cc(NC(=O)c2ccccc2)c(=O)oc1/C=C/N(C)C,31.6% (active)
16,O=C(CC12CC3CC(CC(C3)C1)C2)NCc1ccco1,-4.28%
17,Cc1ccc(NC(=O)CSc2nc3c([nH]c4ccccc43)c(=O)n2-c2ccccc2)c(C)c1,39.6% (active)
18,C[N+](C)(C)CCNC(=O)c1cc[n+](Cc2ccccc2)c(/C=N/O)c1,40.4% (active)
19,CCCCOc1ccc(C(=O)Nc2cccc(-c3nc4ccccc4o3)c2C)cc1,36% (active)
20,COc1ccc(-c2cc(C(=O)Nc3sc4c(c3C(N)=O)CCCC4)no2)cc1,10.2%

row,Structure (SMILES),enhancement
1,CCOc1ccc(-c2cc(C)n3nc(C(=O)Nc4ccc(C)c(C)c4)cc3n2)cc1,4.67%
2,CC1Cc2cc(S(=O)(=O)CCC(=O)NCc3ccc(Cl)cc3)ccc2N1C(=O)C1CC1 (centres undefined),3.17%
3,COc1ccc(CCn2ccc(O)c(Cc3ccc(Cl)cc3Cl)c2=O)cc1OC,54.5% (active)
4,COc1ccc2c(CNCCc3ccccc3C)c(C(=O)O)n(Cc3ccccc3C)c2c1,-16.3%
5,O=C(NC1CCCCC1)c1ccc(Cn2c(SCc3ccccc3)nc3cccnc32)cc1,7.91%
6,Cc1nc(N=C(N)N)nc2c(C)cccc12,10.2%
7,O=S(=O)(c1ccc2c(c1)OCCCO2)N1CCN(S(=O)(=O)c2c(F)cccc2F)CC1,2.65%
8,CC(Sc1nnc(CNC(=O)c2ccccc2F)n1C)C(=O)Nc1nccs1 (centres undefined),-1.71%
9,COc1ccc(N(C(=O)CNC(=O)c2ccco2)C(C(=O)NCC2CCCO2)c2ccccc2)cc1Cl (centres undefined),-16.4%
10,OCC1(CCc2ccccc2)CCN(Cc2ccc3nsnc3c2)CC1,-4.46%
11,COC(=O)c1cccc(NC(=O)CSc2nc(C)cc(=O)[nH]2)c1,36.7% (active)
12,CCOc1ccc(C2C(C(=O)Nc3ccc(Cl)cc3)=C(C)Nc3nc(C(F)(F)F)nn32)cc1 (centres undefined),10.8%
13,CN(C)c1ccc(C(=O)NCC(=O)OC(C(=O)Nc2cc(C(F)(F)F)ccc2Cl)c2ccccc2)cc1 (centres undefined),-3.56%
14,CCC(C)NC(=O)c1ccc(NC(=O)CC2SC(N3CCCCC3)=NC2=O)cc1 (centres undefined),-8.07%
15,CCCOc1ccc(C(=O)Nc2ccc3oc(-c4cccc(Cl)c4Cl)nc3c2)cc1,-0.105%
16,COc1ccccc1Nc1c2c(nc3ccc(NC(=O)/C=C/c4cc(OC)c(OC)c(OC)c4)cc13)CCCC2,0.792%
17,O=C1NC(c2cc3c(cc2Cl)OCO3)Oc2ccccc21 (centres undefined),5.25%
18,CC1COc2ccccc2N1S(=O)(=O)c1ccccc1 (centres undefined),-5.39%
19,O=C(CSc1ccc(-c2ccccn2)nn1)Nc1ccccc1,-3.04%
